Reference: ChEMBL document CHEMBL2218924, “A broad activity screen in support of a chemogenomic map for kinase signalling research and drug discovery” (Biochem J, 2013)

Columns and labels:
[1] = target: T1, CDK9/cyclin T1 (Homo sapiens) (UniProt O60563+P50750); conditions: at 1 µM
[2] = target: T1, CDK9/cyclin T1 (Homo sapiens); conditions: at 10 µM
[3] = target: T2, Serine/threonine-protein kinase Chk1 (Homo sapiens) (UniProt O14757); conditions: at 1 µM
T2 sequence (whole entry): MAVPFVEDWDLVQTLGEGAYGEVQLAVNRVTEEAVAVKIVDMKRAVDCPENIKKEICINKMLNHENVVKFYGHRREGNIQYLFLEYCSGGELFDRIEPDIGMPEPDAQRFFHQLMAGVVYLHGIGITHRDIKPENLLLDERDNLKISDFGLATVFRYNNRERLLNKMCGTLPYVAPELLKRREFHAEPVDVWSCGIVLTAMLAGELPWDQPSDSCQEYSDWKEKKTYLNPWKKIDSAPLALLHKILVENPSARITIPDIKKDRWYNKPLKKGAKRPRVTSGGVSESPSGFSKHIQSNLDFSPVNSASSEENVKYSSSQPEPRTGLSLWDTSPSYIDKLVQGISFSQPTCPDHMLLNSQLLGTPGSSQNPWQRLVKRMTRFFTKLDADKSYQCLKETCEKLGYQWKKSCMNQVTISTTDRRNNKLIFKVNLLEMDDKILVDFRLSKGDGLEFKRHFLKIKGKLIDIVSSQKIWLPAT

[4] = target: T2, Serine/threonine-protein kinase Chk1 (Homo sapiens); conditions: at 10 µM
[5] = target: Casein kinase I isoform gamma-1 (Homo sapiens) (UniProt Q9HCP0); conditions: at 10 µM
[6] = target: Casein kinase I isoform delta (Homo sapiens) (UniProt P48730); conditions: at 1 µM
[7] = target: Casein kinase I isoform delta (Homo sapiens) (UniProt P48730); conditions: at 10 µM
[8] = target: T3, Casein kinase II (Homo sapiens) (UniProt P67870+P68400+P19784); conditions: at 1 µM
[9] = target: T3, Casein kinase II (Homo sapiens); conditions: at 10 µM
[10] = target: Casein kinase II subunit alpha' (Homo sapiens) (UniProt P19784); conditions: at 1 µM
[11] = target: Casein kinase II subunit alpha' (Homo sapiens) (UniProt P19784); conditions: at 10 µM
[12] = target: Dual specificity protein kinase CLK2 (Homo sapiens) (UniProt P49760); conditions: at 1 µM
[13] = target: Dual specificity protein kinase CLK2 (Homo sapiens) (UniProt P49760); conditions: at 10 µM
[14] = target: Dual specificity protein kinase CLK3 (Homo sapiens) (UniProt P49761); conditions: at 1 µM
[15] = target: Dual specificity protein kinase CLK3 (Homo sapiens) (UniProt P49761); conditions: at 10 µM
[16] = target: Tyrosine-protein kinase CSK (Homo sapiens) (UniProt P41240); conditions: at 1 µM
[17] = target: Tyrosine-protein kinase CSK (Homo sapiens) (UniProt P41240); conditions: at 10 µM
[18] = target: Serine/threonine-protein kinase Chk2 (Homo sapiens) (UniProt O96017); conditions: at 1 µM
[19] = target: Serine/threonine-protein kinase Chk2 (Homo sapiens) (UniProt O96017); conditions: at 10 µM
[20] = target: Casein kinase I isoform gamma-1 (Homo sapiens) (UniProt Q9HCP0); conditions: at 1 µM

Dual specificity protein kinase CLK3 (Homo sapiens), sequence (P49761 whole entry, looked up): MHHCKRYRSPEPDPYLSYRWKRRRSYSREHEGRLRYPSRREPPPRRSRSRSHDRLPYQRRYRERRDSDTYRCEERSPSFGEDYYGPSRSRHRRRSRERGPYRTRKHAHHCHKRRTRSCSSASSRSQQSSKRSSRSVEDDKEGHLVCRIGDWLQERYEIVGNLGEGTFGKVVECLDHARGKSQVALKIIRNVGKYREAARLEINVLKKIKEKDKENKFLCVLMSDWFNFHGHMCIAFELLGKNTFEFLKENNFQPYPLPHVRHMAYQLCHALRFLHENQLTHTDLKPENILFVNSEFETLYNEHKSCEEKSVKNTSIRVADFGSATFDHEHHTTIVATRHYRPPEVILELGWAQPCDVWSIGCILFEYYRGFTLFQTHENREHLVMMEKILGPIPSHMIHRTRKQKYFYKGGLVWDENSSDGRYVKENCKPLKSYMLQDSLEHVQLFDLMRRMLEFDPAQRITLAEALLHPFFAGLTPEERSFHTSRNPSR
Dual specificity protein kinase CLK2 (Homo sapiens), sequence (P49760 whole entry, looked up): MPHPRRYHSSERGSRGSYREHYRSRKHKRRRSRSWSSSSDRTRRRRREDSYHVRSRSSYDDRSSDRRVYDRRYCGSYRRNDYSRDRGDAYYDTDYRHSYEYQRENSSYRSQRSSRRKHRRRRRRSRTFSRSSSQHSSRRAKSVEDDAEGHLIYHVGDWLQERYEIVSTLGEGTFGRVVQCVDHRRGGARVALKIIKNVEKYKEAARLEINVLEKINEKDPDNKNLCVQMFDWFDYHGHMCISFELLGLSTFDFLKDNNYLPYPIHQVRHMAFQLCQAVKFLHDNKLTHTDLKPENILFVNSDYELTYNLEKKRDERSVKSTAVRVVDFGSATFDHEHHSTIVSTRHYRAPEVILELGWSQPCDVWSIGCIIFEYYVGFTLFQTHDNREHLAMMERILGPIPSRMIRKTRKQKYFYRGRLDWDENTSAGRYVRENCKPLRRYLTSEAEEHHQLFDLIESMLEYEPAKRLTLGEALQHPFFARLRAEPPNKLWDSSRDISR
Serine/threonine-protein kinase Chk2 (Homo sapiens), sequence (O96017 whole entry, canonical isoform): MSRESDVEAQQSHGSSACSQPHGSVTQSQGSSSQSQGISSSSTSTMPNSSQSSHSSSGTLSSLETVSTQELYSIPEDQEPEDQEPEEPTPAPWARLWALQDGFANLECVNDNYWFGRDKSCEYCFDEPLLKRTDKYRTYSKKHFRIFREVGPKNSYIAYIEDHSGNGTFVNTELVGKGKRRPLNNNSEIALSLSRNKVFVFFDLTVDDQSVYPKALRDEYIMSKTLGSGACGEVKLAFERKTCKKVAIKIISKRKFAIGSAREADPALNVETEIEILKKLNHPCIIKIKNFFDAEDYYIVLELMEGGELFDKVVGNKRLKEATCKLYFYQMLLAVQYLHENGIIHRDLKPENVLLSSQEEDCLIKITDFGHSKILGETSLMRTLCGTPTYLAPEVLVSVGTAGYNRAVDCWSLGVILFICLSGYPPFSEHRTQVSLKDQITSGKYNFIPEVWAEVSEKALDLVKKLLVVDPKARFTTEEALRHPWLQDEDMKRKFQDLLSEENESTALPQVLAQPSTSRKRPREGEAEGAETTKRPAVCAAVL
Casein kinase I isoform gamma-1 (Homo sapiens), sequence (Q9HCP0 whole entry, looked up, canonical isoform): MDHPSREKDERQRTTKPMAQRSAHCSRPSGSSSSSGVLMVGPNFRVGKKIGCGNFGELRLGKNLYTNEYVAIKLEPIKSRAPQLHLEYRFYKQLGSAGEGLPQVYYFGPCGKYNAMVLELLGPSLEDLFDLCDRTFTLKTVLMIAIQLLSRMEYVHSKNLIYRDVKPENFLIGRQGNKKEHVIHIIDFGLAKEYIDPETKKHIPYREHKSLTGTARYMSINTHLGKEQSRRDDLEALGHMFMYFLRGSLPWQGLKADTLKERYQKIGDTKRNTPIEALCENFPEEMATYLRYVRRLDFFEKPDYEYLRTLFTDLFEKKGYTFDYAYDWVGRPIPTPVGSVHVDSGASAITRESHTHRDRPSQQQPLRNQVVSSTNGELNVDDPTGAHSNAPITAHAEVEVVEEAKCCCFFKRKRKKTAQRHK
Tyrosine-protein kinase CSK (Homo sapiens), sequence (P41240 2-450 limits assumed): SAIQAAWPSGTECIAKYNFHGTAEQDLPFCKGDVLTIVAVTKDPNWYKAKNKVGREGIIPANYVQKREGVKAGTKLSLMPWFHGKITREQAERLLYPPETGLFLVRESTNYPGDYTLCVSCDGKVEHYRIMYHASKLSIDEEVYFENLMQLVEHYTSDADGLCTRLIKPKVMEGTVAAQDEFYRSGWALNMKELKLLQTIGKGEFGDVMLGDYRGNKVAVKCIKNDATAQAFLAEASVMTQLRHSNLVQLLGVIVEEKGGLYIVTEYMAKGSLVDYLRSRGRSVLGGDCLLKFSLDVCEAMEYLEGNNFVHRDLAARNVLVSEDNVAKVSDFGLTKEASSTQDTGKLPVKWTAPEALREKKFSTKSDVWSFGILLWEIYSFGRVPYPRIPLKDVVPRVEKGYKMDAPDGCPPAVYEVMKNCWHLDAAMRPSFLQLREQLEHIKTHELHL
Casein kinase I isoform delta (Homo sapiens), sequence (P48730 whole entry, looked up, canonical isoform): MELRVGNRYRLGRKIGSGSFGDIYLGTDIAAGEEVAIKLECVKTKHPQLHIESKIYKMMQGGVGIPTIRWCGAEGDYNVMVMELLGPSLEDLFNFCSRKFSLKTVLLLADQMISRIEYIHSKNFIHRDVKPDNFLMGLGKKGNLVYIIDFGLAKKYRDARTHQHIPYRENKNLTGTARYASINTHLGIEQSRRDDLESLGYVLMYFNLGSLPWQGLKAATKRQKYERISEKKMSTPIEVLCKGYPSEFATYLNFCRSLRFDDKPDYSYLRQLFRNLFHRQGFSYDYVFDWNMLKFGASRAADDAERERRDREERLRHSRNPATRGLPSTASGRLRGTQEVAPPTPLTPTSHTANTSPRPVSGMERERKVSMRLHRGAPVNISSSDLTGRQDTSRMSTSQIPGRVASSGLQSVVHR
Casein kinase II subunit alpha' (Homo sapiens), sequence (P19784 whole entry, looked up): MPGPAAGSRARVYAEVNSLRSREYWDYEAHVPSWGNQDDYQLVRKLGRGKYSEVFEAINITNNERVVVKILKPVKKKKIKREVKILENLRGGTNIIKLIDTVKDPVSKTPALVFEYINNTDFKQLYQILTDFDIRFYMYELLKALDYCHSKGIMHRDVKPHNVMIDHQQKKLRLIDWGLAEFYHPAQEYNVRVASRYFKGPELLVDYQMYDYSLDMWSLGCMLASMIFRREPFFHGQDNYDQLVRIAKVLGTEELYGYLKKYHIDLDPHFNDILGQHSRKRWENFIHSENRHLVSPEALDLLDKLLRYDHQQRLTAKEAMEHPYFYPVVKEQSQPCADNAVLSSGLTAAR
T3 sequence (P19784 whole entry, looked up): as above
T3 sequence (P67870 whole entry, looked up): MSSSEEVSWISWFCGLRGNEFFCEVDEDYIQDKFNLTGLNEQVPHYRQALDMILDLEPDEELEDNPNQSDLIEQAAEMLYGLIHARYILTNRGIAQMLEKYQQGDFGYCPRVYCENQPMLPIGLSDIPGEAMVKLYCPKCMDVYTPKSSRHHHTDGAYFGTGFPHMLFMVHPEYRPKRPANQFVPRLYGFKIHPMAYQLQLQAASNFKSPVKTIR
T3 sequence (P68400 whole entry, looked up): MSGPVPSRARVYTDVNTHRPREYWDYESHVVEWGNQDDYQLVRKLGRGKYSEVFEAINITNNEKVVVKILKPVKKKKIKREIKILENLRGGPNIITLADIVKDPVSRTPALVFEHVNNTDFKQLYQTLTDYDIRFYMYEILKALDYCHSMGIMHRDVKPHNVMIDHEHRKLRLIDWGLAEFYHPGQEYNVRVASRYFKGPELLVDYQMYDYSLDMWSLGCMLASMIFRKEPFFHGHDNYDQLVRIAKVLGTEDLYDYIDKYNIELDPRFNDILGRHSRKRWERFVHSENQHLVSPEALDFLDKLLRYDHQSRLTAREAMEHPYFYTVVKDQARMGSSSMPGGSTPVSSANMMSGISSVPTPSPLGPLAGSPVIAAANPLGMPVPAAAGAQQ

| SMILES | residual activity [1] [%] | residual activity [2] [%] | residual activity [3] [%] | residual activity [4] [%] | residual activity [5] [%] | residual activity [6] [%] | residual activity [7] [%] | residual activity [8] [%] | residual activity [9] [%] | residual activity [10] [%] | residual activity [11] [%] | residual activity [12] [%] | residual activity [13] [%] | residual activity [14] [%] | residual activity [15] [%] | residual activity [16] [%] | residual activity [17] [%] | residual activity [18] [%] | residual activity [19] [%] | residual activity [20] [%] |
| --- | --- | --- | --- | --- | --- | --- | --- | --- | --- | --- | --- | --- | --- | --- | --- | --- | --- | --- | --- | --- |
| c1cc(-c2cnn3cc(-c4ccc(OCCN5CCCCC5)cc4)cnc23)ccn1 | 35 | 5 | 101 | 87 | 63 | 21 | 3 | 82 | 27 | 26 | 1 | 26 | 3 | 62 | 23 | 100 | 64 | – | – | – |
| CN[C@@H]1C[C@H]2O[C@@](C)([C@@H]1OC)n1c3ccccc3c3c4c(c5c6ccccc6n2c5c31)C(=O)NC4 | – | – | – | – | – | 77 | 46 | 81 | 85 | 83 | 85 | – | – | – | – | – | – | – | – | – |
| COc1cc(OC)c(/C=C2\C(=O)Nc3ccccc32)c(OC)c1 | 94 | 48 | 88 | 81 | 70 | 37 | 6 | 88 | 91 | 94 | 90 | – | – | 83 | 81 | – | 99 | 89 | 78 | 101 |
| N/C(=N\[N+](=O)[O-])N/N=C\c1ccc(-c2cccc([N+](=O)[O-])c2)o1 | – | – | – | – | 82 | 80 | 76 | 97 | 89 | – | – | – | – | 93 | 86 | 122 | 100 | 91 | 75 | 88 |
| CC(C)(C)c1cc(C=C(C#N)C#N)cc(Br)c1O | – | – | 105 | 105 | 97 | 99 | 48 | 113 | 114 | 121 | 113 | 99 | 103 | 100 | 108 | 103 | 105 | 96 | 99 | 104 |
| O=C1NC(=O)c2c1c1c3ccccc3n3c1c1c2c2ccccc2n1C1CCC3O1 | 71 | 66 | 25 | 20 | – | 75 | 75 | – | – | 63 | 49 | 100 | 92 | 95 | 85 | – | – | 26 | 24 | – |
| COc1ccc2c(c[n+](C)c3c4cc5c(cc4ccc23)OCO5)c1OC | – | – | 86 | 99 | 71 | – | – | 92 | 110 | 126 | – | 120 | 93 | 74 | 80 | – | 95 | 73 | 90 | 80 |
| CCn1cnc2c(Nc3cccc(Cl)c3)nc(N[C@@H]3CCCC[C@@H]3N)nc21 | 8 | 0 | 83 | 28 | 6 | 89 | 51 | 91 | 57 | – | – | 10 | 4 | 76 | 30 | – | 69 | 59 | 12 | 30 |
| C[S+]([O-])c1ccc(-c2nc(-c3ccc(F)cc3)c(-c3ccncc3)[nH]2)cc1 (stereo unspecified) | 98 | 108 | 104 | 97 | 61 | – | – | 100 | 104 | 122 | 105 | 114 | 94 | 98 | 98 | 103 | 98 | 90 | 90 | 119 |
| O=[N+]([O-])/C=C/c1ccc2c(c1)OCO2 | 112 | 100 | 85 | 101 | – | 98 | 113 | 105 | 126 | 134 | 102 | 121 | 101 | 91 | – | 112 | 100 | 85 | 85 | 83 |
| COc1cc2ncnc(Nc3ccc(OCc4ccccc4)cc3)c2cc1OC | 100 | 87 | 101 | 87 | 95 | 77 | 79 | 92 | 116 | 121 | 99 | 117 | 93 | 82 | 87 | 84 | 62 | 8 | 3 | 95 |
| CC(C)[C@H](CO)Nc1nc(Nc2cccc(Cl)c2)c2ncn(C(C)C)c2n1 | 23 | 5 | 99 | 86 | 1 | 74 | 23 | 99 | 96 | – | – | 8 | 1 | 55 | 11 | – | 65 | 96 | 38 | 10 |
| O=c1[nH]c2ccccc2n1C1CCN(Cc2ccc(-c3nc4cc5[nH]cnc5cc4nc3-c3ccccc3)cc2)CC1 | 104 | 105 | 102 | 88 | 62 | 84 | 53 | 89 | 101 | 113 | 95 | 98 | 76 | – | 76 | 112 | 89 | 95 | 87 | 90 |
| O=C1Nc2ccc3ncsc3c2/C1=C/c1c[nH]cn1 | 5 | 3 | 35 | 8 | 28 | 23 | 4 | 30 | 1 | 12 | -1 | 8 | 3 | 38 | 3 | 104 | 96 | 50 | 15 | 70 |
| COc1ccc2c(c1)/C(=C/c1cnc[nH]1)C(=O)N2 | 32 | 7 | 77 | 30 | 67 | 81 | 37 | – | – | – | 32 | 50 | 10 | – | – | – | – | 67 | 25 | – |
| COC(=O)[C@@]1(O)C[C@H]2O[C@]1(C)n1c3ccccc3c3c4c(c5c6ccccc6n2c5c31)C(=O)NC4 | 10 | 2 | 1 | -1 | 57 | 79 | 37 | 93 | 82 | 108 | 90 | 1 | 4 | 72 | 33 | 71 | 18 | 3 | 1 | 93 |
| COc1cc2nccc(Oc3ccc(NC(=O)Nc4cc(C)on4)c(Cl)c3)c2cc1OC | 76 | – | – | – | – | – | – | – | – | – | – | – | – | – | – | – | – | – | – | – |
| O=C1c2ccccc2-c2nc3nnnn3nc21 | – | – | – | – | – | – | – | – | – | 129 | 77 | 115 | 107 | 83 | 119 | 123 | 115 | – | – | – |
| CCc1nc(-c2ccc(OC)cc2)[nH]c1-c1ccncc1 | – | – | – | – | – | 74 | 37 | – | – | 121 | 100 | 101 | 74 | – | – | 123 | 102 | – | – | – |
